# Screens from PubChem.
# DYRK1A inh: rat Dyrk1A kinase inhibitors, primary screen, biochemical, single point, plate reader; Dual specificity tyrosine-phosphorylation-regulated kinase 1A (Rattus norvegicus), Q63470; ADP-Glo luminescence, NFATc1 peptide; inhibition, % at 12.5 µM; 310,000 compounds, 0.43% hits;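 note: plate controls were vehicle with enzyme for no effect and no enzyme for full effect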
# miR-122 sensor: miR-122 Renilla sensor signal increase in Huh7, primary screen, miR-122 inhibitor project, cell-based, single point, plate reader. activation (reporter increase), % at 12.5 µM. 340,000 compounds, 0.3% hits. Huh7 miR-122 Renilla luciferase sensor, 48 h; neutral wells = 0, positive control = 100;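 active = mean replicate activation score at least 90 and every replicate individually at or above 90; inconclusive = only one of the two criteria met; inactive = neither criterion met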;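 note: higher luciferase means less miR-122 activity so hits act as miR-122 inhibitors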
# Wnt bcat act: Wnt/beta-catenin pathway activators, primary screen, cell-based, plate reader, single point | Wnt/beta-catenin reporter cell assay, activator | 300,000 compounds, 1.2% hits | activation, % at 9.35 µM; in the data active = activation above about 30%, passing the limit was not always enough; inconclusive = no clear call, values can overlap the other calls;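 note: 0% = neutral control wells and 100% = positive control wells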
# MITF act: activators of MITF-driven TRPM1 promoter reporter, primary screen, cell-based, SK-MEL-5, luciferase, single point | SK-MEL-5 TRPM1-promoter luciferase, 24 h; % of positive control, neutral wells = 0 | activation, % at 12.5 µM | 300,000 compounds, 0.75% hits | AID 588334, 2011;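 active = mean activation of at least 80% with every replicate also reaching 80%; inconclusive = mean reaches 80% but some replicate falls short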;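 note: 0% = neutral control wells and 100% = parthenolide positive control wells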
# INS-1E GSIS act: GLuc luminescence reporter in INS-1E cells, primary screen for activators of glucose-dependent secretion of insulin | INS-1E GLuc reporter insulin secretion, 2-3 h | 370,000 compounds, 0.61% hits | activation, % at 16.6 µM;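 active = lowest replicate activation of at least 40%, so every replicate reaches that level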;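 note: 0% = median of neutral control wells and 100% = median of IBMX positive control wells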
# NSD2 inh: NSD2 histone methyltransferase inhibitors, primary screen, biochemical, AlphaScreen, single concentration, set 2; inhibition, % at 12.5 µM; 310,000 compounds, 0.54% hits; NSD2 peptide methylation, 120 min
# Numbers without * were called inactive; ? = inconclusive; nt = not tested or not shown; ! = a repeat was not active; [ ] = dose if it differs, or a comment. This is a sample that favours compounds with a hit; in the whole collection about 2.4% have one here. Cut-off read from the data, not from the text of the source, unless noted: active = inhibition above about 50%; inactive = the rest.
SMILES,DYRK1A inh,miR-122 sensor,Wnt bcat act,MITF act,INS-1E GSIS act,NSD2 inh
COc1ccc(S(=O)(=O)N(C)C[C@H]2Oc3c(NS(=O)(=O)c4ccccc4)cccc3C(=O)N([C@H](C)CO)C[C@H]2C)cc1,nt,-1.3[16.7 µM],nt,nt,-9.1,nt
O=C1OC(Nc2cc(Br)cc3cccnc23)c2ccccc21 (stereo not drawn),7.5,3.1,4.4,-31.0,nt,104.2*
CN1C(=O)/C(=C\c2ccncc2)SC1=Nc1ccccc1,-2.0,nt,nt,-8.0,66.7*,11.1
CCOC(=O)C1=C(COC(=O)/C=C/c2ccc(OC)c(OC)c2)NC(=O)NC1C (stereo not drawn),9.9,nt,1.4,-6.6,31.5,-5.3
O=C(c1cccs1)N(Cc1ccc(F)cc1)C1CCS(=O)(=O)C1 (stereo not drawn),-3.8,nt,-1.5,6.0,11.0,0.0
C[C@@H]1CN([C@@H](C)CO)C(=O)Cc2cc(NS(=O)(=O)c3ccc(F)cc3)ccc2O[C@H]1CN(C)C(=O)Nc1ccccc1,nt,-0.7[16.7 µM],nt,nt,4.9,nt
O=C(c1ccncc1)N1C[C@@H]2N[C@H](C1)C2c1ccc(/C=C/c2ccccc2)cc1 (stereo partly drawn),nt,nt,nt,nt,3.3,nt
COc1ccc(NC(=O)/C=C/c2ccccc2)cn1,-1.7,-3.8,nt,121.8*,11.1,-3.5
Cc1cc(N2CCCC2)ccc1/C=C1\NC(=S)N(C)C1=O,-1.8,-29.6,53.5*,78.8,-18.1,9.4
Clc1ccc(-c2cc3ccccc3[nH]2)cc1,2.1,8.8,42.3*,nt,-30.1,-1.9
COc1ccc(C)cc1NS(=O)(=O)c1ccc2c(c1)CCN2C(C)=O,4.1,91.9*,-3.3,-8.9,8.9,-2.0
Oc1ccccc1-c1cc(C(F)(F)C(F)F)nc(-c2ccccc2)n1,-1.2,nt,nt,-7.7,112.0*,-4.5
CCOC(=O)C1=C(C)NC2=C(C(=O)CC(c3cccs3)C2)C1c1cccs1 (stereo not drawn),5.4,94.6*,nt,-57.9,nt,-4.4
CC(C)NC(=O)Nc1ccc2c(c1)C(=O)N([C@H](C)CO)C[C@@H](C)[C@@H](CN(C)C(=O)C1CCCCC1)OCCCC[C@@H](C)O2,nt,-2.4[16.7 µM],nt,nt,1.1,nt
O=C(Nc1nnc(-c2ccccc2F)s1)C1CCCO1 (stereo not drawn),-4.3,2.1,51.2*,66.2,nt,1.3
CC(C)NC[C@@H]1[C@@H](c2ccc(C3=CCCCC3)cc2)[C@@H](CO)N1C(=O)CC1CC1,nt,nt,nt,nt,-2.3,nt
COCCCNC(=O)C(=O)NCC(c1ccco1)N1CCN(c2ccc(OC)cc2)CC1 (stereo not drawn),-3.0,-9.8,-0.2,-8.4,49.6*,2.2
C/C(=N\NC(=O)c1cccs1)c1ccc2ccccc2c1,4.3,nt,9.4,65.7,-16.8,10.1
O=C1c2ccccc2C(=O)c2c(O)c(O)cc(O)c21,24.4,-9.6,0.4,-10.4,nt,nt
Cc1ccc(S(=O)(=O)N2CCN(CC(=O)Nc3ccc([N+](=O)[O-])cc3)CC2)cc1C,-7.2,nt,-12.5,8.7,-31.9,-1.2
O=C(c1ccccc1F)N1CC2(C1)[C@H](c1ccccc1)[C@H](CO)N2CC1CC1,nt,nt,nt,nt,9.7,nt
Cc1nc2ccc(NS(=O)(=O)c3c(C)c(C)cc(C)c3C)cc2s1,0.7,124.9*,2.9,-15.7,nt,2.1
O=C(Nc1nc2ccc(F)cc2s1)C1CCCO1 (stereo not drawn),23.9,3.5,nt,112.2*,nt,-0.7
Cc1ccc(-c2ccc([C@@H]3[C@@H]4CN(Cc5ccccc5F)C[C@H]3N4)cc2)cc1,nt,nt,nt,nt,82.7*,nt
COc1cc(C)c(NC(=O)COc2ccc3c(c2)CCC3)cc1OC,-3.4,-6.7,2.0,-4.4,13.7,-3.9
SMILES,DYRK1A inh,miR-122 sensor,Wnt bcat act,MITF act,INS-1E GSIS act,NSD2 inh
C[C@@H]1C=CCCO[C@]12C(=O)N(CC1CC1)c1ccccc12,nt,nt,-1.3,nt,18.0,nt
C[C@H](CO)N1C[C@H](C)[C@H](CN(C)C(=O)c2ccncc2)Oc2cc(-c3cccc(C#N)c3)ccc2S1(=O)=O,nt,-5.7[16.7 µM],nt,nt,8.0,nt
C[C@@H]1CN([C@H](C)CO)C(=O)c2cccc(NC(=O)c3cnccn3)c2O[C@H]1CN(C)CC1CCCCC1,nt,28.4[16.7 µM],nt,nt,3.3,nt
O=C(C1CC1)N1CC2(C1)[C@H](c1ccccc1)[C@@H](CO)N2Cc1ccccc1F,nt,nt,nt,nt,4.5,nt
C(=C\c1ccc(C2[C@@H]3CN(Cc4nccs4)C[C@H]2N3)cc1)/c1ccccc1 (stereo partly drawn),nt,nt,nt,nt,132.0*!,nt
O=C(CN1CCOCC1)Nc1ccc(C2CCCCC2)cc1,-4.7,3.9,31.0*,42.5,nt,-9.7
CCCN1C(=O)C(O)(C/C(C)=N/O)c2ccccc21 (stereo not drawn),4.6,-0.2,nt,2.3,49.7*,-3.6
CCOc1cc(C2C3=C(CC(C)(C)CC3=O)Nc3n[nH]c(C)c32)ccc1O (stereo not drawn),-2.3,-3.9,-2.5,-17.3,42.8*,-6.5
Cc1ccccc1-c1cc(=O)c2ccccc2o1,-6.0,-3.4,5.0,1.0,15.8,nt
COc1ccc2c(=O)c3ccccc3oc2c1,23.5,-5.7,2.1,104.3*,nt,nt
CCOC(=O)c1c(C)[nH]c(C(=O)OCc2ccc(C)cc2)c1C,nt,0.5,4.9,71.2,-6.7,-2.0
O=C(COc1ccccc1Br)NC(=O)NC1CCCC1,-0.8,7.3,11.4,140.8*,15.1,-1.2
COc1ccc(CN(C)C[C@H]2OCCCC[C@@H](C)Oc3ccc(NC(=O)Nc4ccc(C(F)(F)F)cc4)cc3C(=O)N([C@@H](C)CO)C[C@H]2C)cc1,nt,-29.1[16.7 µM],nt,nt,-13.3,nt
O=C(Nc1ccc2nc(-c3ccco3)[nH]c2c1)c1ccco1,6.1,1.8,37.1*,nt,nt,nt
Cc1cc(C(=O)Nc2nc3ccc(Cl)cc3s2)nn1C,nt,-5.2,60.2*,nt,5.6,-0.6
CC(=O)Nc1ncc(N=Nc2cccc(C(F)(F)F)c2)s1,0.0,-0.2,4.6,30.0,4.9,0.2
Cc1ccccc1NC(=O)c1ccc(Cl)c(NC(=O)C2CCCC2)c1,nt,nt,nt,nt,nt,-0.3
O=C1N/C(=N\N=C\c2cccs2)SC1Cc1cccc(Cl)c1 (stereo not drawn),-0.6,nt,nt,-4.2,85.7*,0.4
O=c1[nH][nH]c2c1C(c1ccc(Cl)c(Cl)c1)OC(CCc1ccccc1)C2 (stereo not drawn),nt,nt,-0.5,nt,56.5*,nt
Cc1cc(C(=O)Nc2cccc3c2O[C@@H](CN(C)Cc2ccc(C(F)(F)F)cc2)[C@H](C)CN([C@H](C)CO)C3=O)n(C)n1,nt,127.0*[16.7 µM],nt,nt,-9.5,nt
COC(=O)CN(C)C(=O)c1ccc2nc(Cc3cccc(Cl)c3)oc2c1,-0.8,-6.0,22.8,106.7*,3.4,-1.0
c1ccc(SCc2cc(-c3ccccc3)no2)cc1,-9.9,-7.3,12.3,94.3*,nt,-8.1
O=C(Oc1ccc(Cl)cc1)N1CCOCC1,0.9,-2.8,0.3,1.4,1.7,-6.1
Cc1ccc(NC(=O)c2cnccn2)c(Br)c1,0.3,2.1,13.3,70.9,nt,-2.6
CC1=CSC2=NC(=O)/C(=C\c3cccn3-c3ccc([N+](=O)[O-])cc3)C(=N)N12,-3.9,-2.5,-3.0,13.9,236.6*,1.2
COc1cc(C)c(Cl)c(C)c1S(=O)(=O)NCc1cccnc1,-11.7,121.3*,nt,nt,nt,-0.6
O=C(NC1CCCCC1)c1cc(-c2cccc(Cl)c2)on1,1.1,-8.5,17.5,95.0*,6.9,0.4
